Shown are actives, neighbours in structure and some others; about 0.73% of the full set was active somewhere.
TcdB inh: inhibitors of Clostridioides difficile toxin B glycohydrolase; TcdB glycohydrolase enzymatic assay, plate reader; AID 652162; 350,000 compounds, 0.24% hits; inhibition, % at 9.99 µM; in the data active means inhibition above about 10%
Vc quorum ag: inducers of Vibrio cholerae quorum light production without autoinducers | 350,000 compounds, 0.16% hits | V. cholerae BH1578 lux reporter, luminescence, 6 h | activation, % at 18.7 µM; in the data active means activation mostly above about 9.7%, no sharp cut-off
Mtb BioA inh: blocks M. tuberculosis BioA enzyme activity | purified M. tuberculosis BioA enzyme, plate reader | inhibition, % at 9.99 µM | 360,000 compounds, 0.096% hits; in the data active means inhibition above about 40%
VHR inh abs: blocks human VHR1 dual specificity phosphatase; P51452; recombinant VHR phosphatase, pNPP absorbance; inhibition, % at 13.3 µM; 290,000 compounds, 0.52% hits; in the data active means inhibition above about 50%
Target sequence (P51452 whole entry, looked up): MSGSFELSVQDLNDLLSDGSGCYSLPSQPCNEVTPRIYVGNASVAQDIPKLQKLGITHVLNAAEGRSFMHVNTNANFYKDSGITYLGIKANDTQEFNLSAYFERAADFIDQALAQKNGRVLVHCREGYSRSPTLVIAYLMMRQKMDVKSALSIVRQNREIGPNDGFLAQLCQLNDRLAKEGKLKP
Y pestis TopoI: blocks Yersinia pestis topoisomerase I activity. Y. pestis Topo-I cleavage product accumulation, plate reader. activity, % at 10 µM. 360,000 compounds, 0.064% hits. AID 504884; in the data active means activity above about 50%, passing the limit was not always enough
* = called active by the depositor; i = inactive; nt = no result shown.

SMILES	TcdB inh	Vc quorum ag	Mtb BioA inh	VHR inh abs	Y pestis TopoI
Cc1ccc(C(=O)NC2CC3CCCC(C2)N3Cc2ccccc2)cc1 (stereo not drawn)	1.0	-0.4	2.3	52.8*	4.5
O=C(Nc1ccncc1)c1ccc(-c2ccccc2)cc1	10.7*	i	nt	12.4	9.3
Cc1c(-n2c(O)c(C3=c4ccccc4=NC3=O)sc2=S)c(=O)n(-c2ccccc2)n1C	17.9*	i	nt	14.7	0.8
COc1ccc(-c2ccc3c(c2)[C@H]2[C@H](CCN2C(=O)C2CC2)[C@@H](CO)N3C)cc1	14.6*	nt	1.2	nt	nt
COCCCn1c(C)nnc1SCC(=O)Nc1cccc(C)c1	0.8	i	-2.2	60.0*	1.4
CN(C)CC(C)(C)CNC(=O)C1CCN(CCCc2ccccc2)CC1	-0.2	-0.4	8.6	55.0*	1.1
O=C(O)c1cc(NS(=O)(=O)c2ccc(NC3CCCCC3)c([N+](=O)[O-])c2)cc(C(=O)O)c1	12.9*	-0.3	nt	15.8	0.9
CC(=O)N(C)C[C@@H]1Oc2ncc(C3=CCCC3)cc2C(=O)N([C@@H](C)CO)C[C@H]1C	0.0	nt	-0.5	nt	nt
Cn1c(N)c(C(=O)COC(=O)c2ccco2)c(=O)n(C)c1=O	nt	-0.1	-3.3	57.1*	-1.2
O=c1c([N+](=O)[O-])cccn1Cc1cccc(Br)c1	0.5	46.2*	1.9	-9.3	-6.4
COc1cc2c(cc1OC)C(C)N(C(=O)c1sccc1C)CC2 (stereo not drawn)	2.0	-2.7	2.6	52.1*	1.2
COc1ccc(Br)cc1CNC(=O)Cn1nc(C)n2cccc2c1=O	0.5	-0.3	-3.2	56.3*	1.0
COCCn1c(SCC(=O)Nc2ccc(OC)cc2OC)nc2ccccc2c1=O	0.7	i	1.0	51.3*	1.8
Cc1cc(OCCn2nc(C(=O)O)c3ccccc3c2=O)ccc1C(C)C	1.2	-0.2	-1.6	39.0	83.2*
CC(C(=O)OCC(=O)c1c(N)n(C)c(=O)n(C)c1=O)N1C(=O)c2ccccc2C1=O (stereo not drawn)	14.2*	i	1.8	7.6	2.5
Cc1nn(C)c(C)c1S(=O)(=O)N(CC(=O)NCCCN1CCC(C)CC1)c1ccc(C(C)C)cc1	3.0	-0.2	-1.8	55.6*	2.7
COc1cc(/C=C/C(=O)OCC(=O)NC(=O)NC(C)C)ccc1O	11.9*	-0.2	0.4	5.4	9.0
CC(C)C[C@H]1CN=C(Nc2ccccc2)N1CCCC1CCCCC1	0.0	i	-0.1	16.6	17.9
Nc1nonc1-n1nnc(C(=O)N/N=C/c2cccc(Cl)c2)c1CN1CCCC1	1.9	32.0*	0.2	nt	5.5
Cc1cccc(NS(=O)(=O)c2csc(C(N)=O)c2)c1	1.3	-0.1	-0.8	10.4	-4.8
CO[C@@H]1CN(C)C(=O)c2cc(NC(=O)C3CCCC3)ccc2OC[C@H](C)N(C(C)=O)C[C@@H]1C	nt	nt	-0.2	nt	nt
Cc1cc(NC(=O)c2cc(-c3ccccc3)on2)n(-c2ccccc2)n1	nt	4.0	-1.0	6.4	107.1*
COCC(=O)N1CC[C@@H]2[C@@H](CO)N(C)c3ccc(-c4ccccc4)cc3[C@@H]21	13.1*	nt	nt	nt	nt
COc1cc(/C=C2\SC(=S)N(CC(=O)Nc3cccnc3)C2=O)cc(OC)c1OC	1.2	-0.4	nt	4.0	9.1
COc1cccc2c1C(=O)c1c(O)c3c(c(O)c1C2=O)C[C@](O)(C(C)=O)C[C@H]3O[C@@H]1C[C@@H](N)[C@@H](O)[C@@H](C)O1	-24.5	i	-54.7	nt	-33.8
SMILES	TcdB inh	Vc quorum ag	Mtb BioA inh	VHR inh abs	Y pestis TopoI
O=C(O)C1C2CCC(C2)C1C(=O)NCCc1ccc(F)cc1 (stereo not drawn)	-1.5	-0.2	-0.3	26.1	1.9
COc1ccc(-c2coc3c(CN4CCOCC4)c(O)ccc3c2=O)cc1	-0.3	12.7*	-0.4	7.2	-13.1
Oc1ccccc1Cn1nnc2ccccc21	1.2	0.0	1.7	-6.1	3.8
CC(c1ccccc1)n1c(N2CCNCC2)nc2c1c(=O)[nH]c(=O)n2C (stereo not drawn)	1.2	-0.9	-1.1	55.5*	8.6
Cc1ccc(S(=O)(=O)Nc2ccc3c(c2)C(=O)N([C@@H](C)CO)C[C@@H](C)[C@@H](CN(C)Cc2ccc(Cl)c(Cl)c2)OCCCC[C@@H](C)O3)cc1	-0.2	nt	0.2	nt	nt
COc1cccc(-c2noc(Cn3nc(C(=O)O)c4ccccc4c3=O)n2)c1	0.7	-0.5	-1.1	1.4	53.5*
N#C/C(=C\c1ccc(N2CCOCC2)o1)C(=O)Nc1ccc(O)cc1	19.5*	i	-14.1	10.6	-0.8
Cc1cc2oc(=O)cc(CN3CCOCC3)c2cc1Cl	0.3	2.1	-0.4	54.2*	-2.6
Oc1ccc(/C=N/Nc2nc(N3CCCC3)nc(N3CCCC3)n2)cc1O	21.0*	i	0.7	34.4	13.1
COc1ccc(C(=O)NC(C)c2nnc(SCC(=O)NC3CCCCC3)n2C)cc1 (stereo not drawn)	1.2	i	-2.1	13.0	0.4
O=C(c1ccc2c(c1)N(Cc1ccccc1F)C(=O)c1ccccc1S2)N1CCOCC1	10.1*	nt	nt	-8.8	nt
Cc1ccc(C(=O)NC(=O)OCCn2c(C)cnc2[N+](=O)[O-])cc1	14.5*	i	nt	29.7	6.7
C[C@@H]1CN([C@@H](C)CO)C(=O)Cc2cc(NC(=O)Nc3ccc4c(c3)OCO4)ccc2O[C@H]1CN(C)S(=O)(=O)c1ccc(Cl)cc1	0.1	nt	-3.3	nt	nt
COc1ccc(C(=O)c2cnc3cc4c(cc3c2C)OCO4)cc1	nt	i	5.7	11.9	2.7
CO[C@H]1CN(C)C(=O)c2ccc(NC(C)=O)cc2OC[C@@H](C)N(Cc2ccccc2C(=O)O)C[C@@H]1C	0.1	nt	nt	nt	nt
COc1ccc(NC(=O)c2cc(S(=O)(=O)N3CCc4ccccc43)cn2C)cc1OC	16.0*	-1.2	-0.3	-18.2	30.1
C[C@@H]1CN([C@@H](C)CO)S(=O)(=O)c2ccc(Br)cc2O[C@@H]1CN(C)Cc1ccncc1	0.5	nt	1.6	nt	nt
Cc1noc(C)c1S(=O)(=O)Nc1ccc2c(c1)CC(=O)N([C@H](C)CO)C[C@H](C)[C@H](CN(C)S(=O)(=O)c1ccccc1)O2	1.2	nt	0.1	nt	nt
CCOC(=O)c1c(C)[nH]c(C)c1C(=O)CSc1nc2ccccc2n1CCOC	0.7	0.7	3.1	-8.8	1.7
COc1ccc(NC(=O)Nc2ccc3c(c2)C(=O)N([C@H](C)CO)C[C@H](C)[C@H](CN(C)C(=O)NC(C)C)O3)cc1	-0.7	nt	0.0	nt	nt
C[C@@H]1CN([C@@H](C)CO)C(=O)c2cc(-c3cccc(C#N)c3)cnc2O[C@@H]1CN(C)C(=O)C1CCC1	0.7	nt	4.3	nt	nt
CCCCOC(=O)Nc1nnc(/C=C/c2ccc(OC)cc2)s1	-1.0	-0.4	nt	0.1	53.3*
COc1ccccc1CN1[C@H](CO)[C@H]2c3ccccc3N(C(=O)c3ccncc3)C[C@H]21	-0.3	nt	-3.3	nt	nt
CN(C)C(=O)c1ccc(-c2ccc3c(c2)[C@@H]2[C@@H](CCN2Cc2cncnc2)[C@@H](CO)N3)cc1	nt	nt	9.5	nt	nt
C[C@@H]1CN([C@H](C)CO)S(=O)(=O)c2ccc(C#CC3CC3)cc2O[C@@H]1CN(C)C(=O)c1ccccn1	-0.2	nt	1.1	nt	nt
